Results from PubChem BioAssay (NCI).
Compounds without any hit were thinned out: in the full panel of roughly 79,000, 15% have a hit. The source made the active and inactive calls. Rule as the data show it: active = growth inhibition above about 70%; inactive = the rest.

Key:
[1] = NCI Yeast Anticancer Drug Screen. Data for the rad50 strain (AID 155);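 also: 0% = growth of vehicle-only cultures of the same strain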; settings: S. cerevisiae rad50 strain growth inhibition, stronger effect = higher value
Summary of the method: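 A DNA repair-deficient yeast mutant serves as the test organism; compound-induced growth inhibition is calculated against vehicle-treated cells.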

[2] = NCI Yeast Anticancer Drug Screen. Data for the mec2-1 strain (AID 157); settings: S. cerevisiae mec2-1 strain, stronger effect = higher value
Summary of the method: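 Vehicle-treated cultures served as reference for growth inhibition of compound-exposed mec2-1 yeast.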

[3] = NCI Yeast Anticancer Drug Screen. Data for the sgs1 mgt1 strain (AID 161);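 also: 0% = growth of cultures given vehicle only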; settings: S. cerevisiae sgs1 mgt1 strain, stronger effect = higher value
Summary of the method: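 Genetically altered yeast, compound exposure, growth inhibition relative to vehicle.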

[4] = NCI Yeast Anticancer Drug Screen. Data for the cln2 rad14 strain (AID 165);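 also: 0% = growth equal to vehicle treated cultures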; settings: S. cerevisiae cln2 rad14 strain, stronger effect = higher value
Summary of the method: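 Each compound was tested on cln2 rad14 yeast. Inhibition of growth was calculated against vehicle-exposed controls.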

[5] = NCI Yeast Anticancer Drug Screen. Data for the bub3 strain (AID 167); settings: S. cerevisiae bub3 mutant strain, stronger effect = higher value
Summary of the method: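 Inhibition values come from growth of compound-treated mutant yeast normalised to vehicle-treated controls.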

[6] = NCI Yeast Anticancer Drug Screen. Data for the mlh1 rad18 strain (AID 175); settings: S. cerevisiae mlh1 rad18 strain growth inhibition, stronger effect = higher value
Summary of the method: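 Vehicle-treated cultures served as the reference for growth inhibition in a yeast strain carrying DNA damage repair alterations exposed to each compound.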

[7] = at 5.0 µM (retest, dose inferred, filed as 0.5)
[8] = at 50.0 µM (retest, dose inferred, filed as 5.0)

Measured: growth inhibition

CC(=O)c1sc(Nc2ccc(Cl)c(Cl)c2)nc1C
active: [1]; at 50.0 µM 95% | [2]; at 50.0 µM 81% | [3]; at 50.0 µM 97% | [4]; at 50.0 µM 91.2% | [5]; at 50.0 µM 81.8% | [6]; at 50.0 µM 93.2%
inactive: [1]; [7] 8% | [1]; [8] 35% | [2]; [7] 4% | [2]; [8] 19% | [3]; [7] 27% | [3]; [8] 22% | [4]; [7] 1% | [4]; [8] 35% | [5]; [7] 1% | [5]; [8] 56% | [6]; [7] 15% | [6]; [8] 47%

S=c1[nH]c2cc(-c3ccccc3)ccc2o1
active: [1]; [8] 98% | [2]; [8] 98% | [3]; [8] 72% | [3]; at 50.0 µM 78% | [6]; [8] 98%
inactive: [1]; [7] 63% | [1]; at 50.0 µM 64.2% | [2]; [7] 37% | [2]; at 50.0 µM 53.1% | [3]; [7] 17% | [4]; [7] 52% | [4]; [8] 65% | [4]; at 50.0 µM 47.1% | [5]; [7] 19% | [5]; [8] 52% | [5]; at 50.0 µM 52% | [6]; [7] 51% | [6]; at 50.0 µM 47.8%

Cn1c(CCC2(C)Cc3ccccc3C(=O)O2)cc2ccccc2c1=O (stereo not given)
inactive: [1]; [7] 3% | [1]; [8] 31% | [1]; at 50.0 µM 55.2% | [2]; [7] -6% | [2]; [8] 48% | [2]; at 50.0 µM 69.7% | [3]; [7] 0% | [4]; [7] -11% | [4]; [8] 27% | [4]; at 50.0 µM 28.4% | [5]; [7] -27% | [6]; [7] 2% | [6]; [8] 48% | [6]; at 50.0 µM 49%
active: [3]; [8] 79% | [3]; at 50.0 µM 73.9% | [5]; [8] 86% | [5]; at 50.0 µM 75.3%

CC(NC(=O)C(NC(=O)C(NC(=O)C(F)(F)F)C(C)C)C(C)C)C(=O)Oc1c(Cl)c(Cl)c(Cl)c(Cl)c1Cl (stereo not given)
inactive: [1]; [7] 5% | [1]; at 50.0 µM 59% | [2]; [7] 6% | [2]; [8] 62% | [3]; [7] 21% | [4]; [7] 10% | [4]; [8] 68% | [5]; [7] -20% | [5]; [8] 65% | [6]; [7] 28%
active: [1]; [8] 70% | [2]; at 50.0 µM 86.7% | [3]; [8] 80% | [3]; at 50.0 µM 82.9% | [4]; at 50.0 µM 77.7% | [5]; at 50.0 µM 85.6% | [6]; [8] 83% | [6]; at 50.0 µM 78.7%

Oc1ccc(O)c2c1N=NC21c2ccccc2Oc2ccccc21
inactive: [1]; [7] 5% | [1]; at 50.0 µM 65.6% | [2]; [7] 7% | [2]; at 50.0 µM 54% | [3]; [7] 6% | [4]; [7] 10% | [5]; [7] 5% | [6]; [7] 8%
active: [1]; [8] 86% | [2]; [8] 89% | [3]; [8] 91% | [3]; at 50.0 µM 83% | [4]; [8] 84% | [4]; at 50.0 µM 86.5% | [5]; [8] 89% | [5]; at 50.0 µM 86.6% | [6]; [8] 95% | [6]; at 50.0 µM 90.8%

CC(=O)O/N=C1/CCC2C3CC=C4CC(OC(C)=O)CCC4(C)C3CCC12C (stereo not given)
inactive: [1]; [7] 0% | [1]; [8] 69% | [1]; at 50.0 µM 68.8% | [2]; [7] 16% | [3]; [7] 8% | [4]; [7] -1% | [5]; [7] -7% | [5]; at 50.0 µM 41.5% | [6]; [7] 34%
active: [2]; [8] 93% | [2]; at 50.0 µM 71.5% | [3]; [8] 89% | [3]; at 50.0 µM 89.9% | [4]; [8] 87% | [4]; at 50.0 µM 85% | [5]; [8] 74% | [6]; [8] 93% | [6]; at 50.0 µM 77.1%

CSC(=S)SC(SC)S(C)(=O)=O (stereo not given)
active: [1]; at 50.0 µM 98.5% | [2]; at 50.0 µM 99.7% | [3]; at 50.0 µM 99.3% | [4]; at 50.0 µM 99.1% | [5]; at 50.0 µM 99.5% | [6]; at 50.0 µM 99.3%
inactive: [1]; [7] -7% | [1]; [8] 0% | [2]; [7] -5% | [2]; [8] -3% | [3]; [7] -5% | [3]; [8] -16% | [4]; [7] 1% | [4]; [8] 2% | [5]; [7] -5% | [5]; [8] -11% | [6]; [7] -8% | [6]; [8] -9%

O=C(NCc1ccc(F)cc1)c1ccc(C(=O)NCc2ccc(F)cc2)cc1
inactive: [1]; [7] 1% | [1]; [8] -4% | [1]; at 50.0 µM -6.6% | [2]; [7] -19% | [2]; [8] 21% | [2]; at 50.0 µM -4.05% | [3]; [7] -13% | [3]; [8] 2% | [3]; at 50.0 µM -13.1% | [4]; [7] 2% | [4]; [8] 6% | [4]; at 50.0 µM 58.4% | [5]; [7] 1% | [5]; [8] 7% | [5]; at 50.0 µM -6.9% | [6]; [7] -8% | [6]; [8] -20% | [6]; at 50.0 µM -10.1%

OC(c1ccc(Cl)cc1)c1ccc(Cl)cc1
inactive: [1]; [7] -7% | [2]; [7] -11% | [3]; [7] -7% | [4]; [7] -17% | [5]; [7] -11% | [6]; [7] -6%
active: [1]; [8] 100% | [1]; at 50.0 µM 79% | [2]; [8] 100% | [2]; at 50.0 µM 98.2% | [3]; [8] 100% | [3]; at 50.0 µM 75.2% | [4]; [8] 100% | [4]; at 50.0 µM 85.3% | [5]; [8] 100% | [5]; at 50.0 µM 98.8% | [6]; [8] 99% | [6]; at 50.0 µM 85.2%

c1ccc(Cn2nnc(-c3ccccc3)c2-c2ccccc2)cc1
active: [1]; [8] 90% | [1]; at 50.0 µM 90.6% | [2]; [8] 97% | [2]; at 50.0 µM 87.6% | [3]; [8] 96% | [3]; at 50.0 µM 85.6% | [4]; [8] 97% | [4]; at 50.0 µM 87.8% | [5]; [8] 96% | [5]; at 50.0 µM 94% | [6]; [8] 94% | [6]; at 50.0 µM 87.5%
inactive: [1]; [7] -2% | [2]; [7] -12% | [3]; [7] -6% | [4]; [7] 6% | [5]; [7] 17% | [6]; [7] 14%
